BRCA1 expr up: qHTS Assay to Identify Small Molecule Activators of BRCA1 Expression; MCF7-BRCA1-FFLuc reporter, luminescence, 48 h; response scale: scaled: vehicle 0%, 10 µM genistein 100%; Potency, µM (top dose mostly 46.1 µM), inactives show at the highest dose activation, most hits filed as activators; AID 624202, 2012; 380,000 compounds, 1.1% hits; note: nearly all actives have a fitted effect of over 80% in size
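Cells: MCF7-BRCA1-FFLuc, 2000/well. Exposure: 48 h, 37 °C, 5% CO2. Read: luminescence, 15 min post-substrate. Controls: genistein 10 microM (maximal activation), DMSO (neutral).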
Anesthetic bind: qHTS Assay for Identification of Novel General Anesthetics | Potency, µM (top dose mostly 77.5 µM), for inactives: at the highest dose activity change, negative = displacement, actives largely listed as inhibitors | Ferritin light chain (Equus caballus), P02791 | apoferritin/1-aminoanthracene competitive binding, fluorescence | 350,000 compounds, 0.074% hits; note: % is set by controls: 0 for no effect and ±100 for the full control effect; nearly all actives have a fitted effect of over 20% in size
Target sequence (P02791 2-175 limits assumed): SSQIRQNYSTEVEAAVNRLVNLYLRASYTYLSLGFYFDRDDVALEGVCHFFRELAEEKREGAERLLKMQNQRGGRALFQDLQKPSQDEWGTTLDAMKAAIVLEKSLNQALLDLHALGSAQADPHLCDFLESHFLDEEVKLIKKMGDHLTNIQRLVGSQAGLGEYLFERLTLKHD
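Steps: apoferritin (10 uM) was premixed with half-saturated 1-AMA in PBS, compounds were pin-transferred, plates stood 10 min at room temperature, fluorescence was read at 380/535 nm, and curves were fitted with a Hill equation.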
ERG Ets-DNA blk: qHTS for Small Molecule Inhibitors of the ERG Ets/DNA interaction; fluorescence polarization, His-ERG Ets domain / labelled DNA; Transcriptional regulator ERG (Homo sapiens), P11308; Potency, µM (doses to about 76.9 µM), without a hit: top-dose FP activity, negative = inhibition, usual class: inhibitors; 370,000 compounds, 0.028% hits; active = well fitted inhibition curve with a large enough effect in the polarisation, with a control signal flat; inconclusive = small, poorly fitted or top-dose-only effect, or effect the other way, or a change in a side signal; inactive = no such curve, though single readings can be large or run the other way; the % refers to the polarisation;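 note: polarization taken with two DNA probes labelled with fluorescein and Texas red; % of control where 0% means no effect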
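His-tagged ERG Ets domain (1 uM in the protein solution; 300mM KCl, 50mM Tris-HCl, 1mM EDTA, 1mM DTT, pH 7.5) received compound, then a probe mix of 5 nM fluorescein-DNA and 100nM Texas-615-DNA. Fluorescence polarization was read for both dyes.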
GoLoco inh red: qHTS Assay for Inhibitors of RGS12 GoLoco Motif Activity (Red Fluorophore); Potency, µM (highest dose often 61.6 µM), inactives show top-dose activity, negative = inhibition, usual class: inhibitors; Gai1:RGS12 GoLoco peptide FP, rhodamine, 10 min; AID 880, 2007; 230,000 compounds, 0.44% hits; Guanine nucleotide-binding protein G(i) subunit alpha-1 (Homo sapiens), P63096; active = well fitted inhibition curve with a large enough effect, not every such curve was filed as active; inactive = no such curve, though single readings can be large or run the other way; note: % is set by controls: 0 for no effect and ±100 for the full control effect; nearly all actives have a fitted effect of over 30% in size
Target sequence (P63096 whole entry, looked up): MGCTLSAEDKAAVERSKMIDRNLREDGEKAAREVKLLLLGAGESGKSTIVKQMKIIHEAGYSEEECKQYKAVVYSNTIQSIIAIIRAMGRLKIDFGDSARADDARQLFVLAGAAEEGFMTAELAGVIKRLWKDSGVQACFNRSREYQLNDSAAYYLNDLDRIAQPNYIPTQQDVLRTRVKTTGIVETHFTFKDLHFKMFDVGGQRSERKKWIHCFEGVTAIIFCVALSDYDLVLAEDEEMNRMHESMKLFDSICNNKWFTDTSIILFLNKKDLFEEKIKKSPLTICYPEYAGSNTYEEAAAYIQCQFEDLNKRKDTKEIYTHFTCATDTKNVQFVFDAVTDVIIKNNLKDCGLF
* = called active by the depositor; ? = inconclusive; . = no result shown; [ ] = another dose, or the depositor's remark. Rows were chosen to be rich in hits. Some 1.2% of all compounds tested hit in one or more screens of this group. Unless noted, calls come from the whole dose curve; as a rule, active = well fitted curve in the direction sought with a large enough effect; inconclusive = small, poorly fitted or top-dose-only effect, or another doubt; inactive = no such curve, though single readings can be large; an effect the other way counts as inactive or inconclusive. Potency is the fitted concentration of half-maximal effect.

SMILES	BRCA1 expr up	Anesthetic bind	ERG Ets-DNA blk	GoLoco inh red
O=C(Cc1ccccc1Nc1c(Cl)cccc1Cl)OCO/N=[N+](\[O-])N1CCCC1	.	48%	.	.
O=C(CCCc1ccncc1)c1ccccc1	4µM*	.	.	.
Cc1c2ccccc2nc2c(F)c(NCCO)c(F)c(F)c12	50%	-6%	-11%	20µM*
COCCn1c(C)cc(/C=C2/SC(=O)N(C(C)C(=O)OC)C2=O)c1C (stereo not given)	?	-11%	2%	6%
CCC1(CC)Nc2ccccc2C(=O)N1c1ccc(OC)cc1	?	67%	12%	2%
O=[N+]([O-])c1ccc2ncccc2c1CCc1c([N+](=O)[O-])ccc2ncccc12	.	.	.	4%[14.2 µM]
CC[C@H](C)[C@H](NC(=O)[C@H](CCC(=O)O)NC(=O)[C@H](CO)NC(=O)[C@@H](NC(=O)[C@H](C)N)C(C)C)C(=O)N[C@@H](CCC(N)=O)C(=O)N[C@@H](CC(C)C)C(=O)N[C@@H](CCSC)C(=O)N[C@@H](Cc1cnc[nH]1)C(=O)N[C@@H](CC(N)=O)C(=O)N[C@@H](CC(C)C)C(=O)NCC(=O)N[C@@H](CCCCN)C(=O)N[C@@H](Cc1cnc[nH]1)C(=O)N[C@@H](CC(C)C)C(=O)N[C@@H](C)C(=O)N[C@@H](CO)C(=O)N[C@H](C(=O)N[C@@H](CCC(=O)O)C(=O)N[C@@H](CCCNC(=N)N)C(=O)N[C@@H](CCSC)C(=O)N[C@@H](CCC(N)=O)C(=O)N[C@@H](Cc1c[nH]c2ccccc12)C(=O)N[C@@H](CC(C)C)C(=O)N[C@@H](CCCNC(=N)N)C(=O)N[C@@H](CCCCN)C(=O)N[C@@H](CCCCN)C(=O)N[C@@H](CC(C)C)C(=O)N[C@@H](CCC(N)=O)C(=O)N[C@@H](CC(=O)O)C(=O)N[C@H](C(=O)N[C@@H](Cc1cnc[nH]1)C(=O)N[C@@H](CC(N)=O)C(=O)N[C@@H](Cc1ccccc1)C(=O)O)C(C)C)C(C)C	.	-18%	.	.
COc1ccc(CNc2nc(-c3ccc(C(=O)N(C)C)cc3)nc3ccccc23)c(OC)c1	.	-6%	.	-4%
COCCCCOc1cc2nc(N3CCCN(C)CC3)nc(NC3CCN(C)CC3)c2cc1OC	-54%	.	.	.
Cc1ccc(N2CN=C(c3ccccc3)NC2=S)cc1	11µM*	-19%	.	7%
CCOc1ccc2nc(NC(=O)CCn3cccc3)sc2c1	62%	-9%	-5%	7%
c1ccc(CSc2ncnc3c2ncn3C2CCCCO2)cc1 (stereo not given)	?	.	3%	.
COc1ccc(/C=N/N=C2/SCC(=O)N2Cc2ccccc2)cc1	5.6µM*	-2%	-2%	-3%
Cc1cc(C)c2nc(N3CCC(C(=O)NCc4ccccn4)CC3)sc2c1	4µM*	-14%	11%	2%
O=C(/C=C/c1ccc(OCCCF)cc1)N1CCOCC1	10µM*	2%	-4%	.
COc1ccc2c(c1OC)C(=O)OC2Nc1nc(-c2ccc([N+](=O)[O-])cc2)cs1 (stereo not given)	13µM*	0%	-17%	-4%
O=C(NCc1ccccc1)c1cnc2n(c1=O)CCS2	37%	-10%	3%	-6%
Cc1cc(OCc2cc(C(=O)N(C)C(C)c3ccccn3)no2)cc(C)c1Cl (stereo not given)	11µM*	?	-2%	.
Cn1c(SCc2ccccc2)nnc1-c1c[nH]c2ccccc12	11µM*	1%	1%	9%
O=C(NCCCc1ccccc1)c1ccc([N+](=O)[O-])cc1Cl	10µM*	-15%	-11%	.
CSCC[C@H](NC(=O)[C@H](Cc1ccc(OS(=O)(=O)O)cc1)NC(=O)[C@@H](N)CC(=O)O)C(=O)NCC(=O)N[C@@H](Cc1c[nH]c2ccccc12)C(=O)N[C@@H](CCSC)C(=O)N[C@@H](CC(=O)O)C(=O)N[C@@H](Cc1ccccc1)C(N)=O	.	10%	.	.
CC1CCCCN1Cc1c(O)ccc2c(=O)c(-c3ccc(Cl)cc3)coc12 (stereo not given)	10µM*	5%	-5%	.
CN(C)c1ccc(-c2c(C3C4C=CCCC4(C)C(=O)N3Cc3ccccc3)ccc3ccccc23)cc1 (stereo not given)	.	0%	.	.
COc1ccc2c(Cl)c(C(N)=O)sc2c1	10µM*	-7%	-1%	6%
NC(=O)N/N=C/c1ccc(-c2ccc([N+](=O)[O-])cc2)o1	42%	-19%	-4%	5%
SMILES	BRCA1 expr up	Anesthetic bind	ERG Ets-DNA blk	GoLoco inh red
COc1nc(NC23CC4CC(CC(C4)C2)C3)nc(OC)n1	8%	7.1µM*	-2%	5%
CC(Cc1ccccc1)NC(=O)c1cc2ccccc2o1 (stereo not given)	7.1µM*	-13%	-4%	.
O=C(CBr)c1ccc(Oc2ccc(C(=O)C[n+]3ccccc3Cl)cc2)cc1	-6%	.	.	.
c1ccc(CCCCc2ccncc2)cc1	12%	.	7%	.
COC(=O)C1=C(C(=O)OC)[C@@H]2Nc3ccccc3[C@@]23C[C@@H](C(=O)OC)N(S(=O)(=O)c2c(C)noc2C)C3=N1	.	.	.	2%[14.2 µM]
CCOC(=O)c1ccc(O)cc1	.	.	.	7%
Cc1ccc(CONC(=O)c2ccccc2Cl)cc1	73%	.	10%	.
CCc1nc(SCc2ccc(F)cc2)n[nH]1	?	-14%	5%	3%
NC(=O)c1ccsc1N	.	-3%	.	20µM*
CC(=O)Nc1ccc2nc(NC(=O)c3cccs3)sc2c1	10%	9%	-5%	9%
C=C[C@@H]1CN2CCC1C[C@@H]2C(O)c1ccnc2ccc(OC)cc12 (stereo not given in full)	.	-11%	.	5%
C=C(C(C)=O)C(O)c1cccc(OC)c1 (stereo not given)	.	.	.	2%
O=C(c1ccc(F)cc1)c1cc2ccccc2o1	11µM*	-9%	-6%	.
O=C(c1ccccc1)[C@H](Nc1ccc2ccccc2c1)c1ccccc1	.	.	.	4%[14.2 µM]
COc1ccc2nc(/C=N/NC(=O)CCNC(=O)OC(C)(C)C)ccc2c1	6.3µM*	-6%	-1%	2%
Clc1nc(Nc2ccccc2)nc(Nc2ccccc2)n1	-23%	-3%	2%	1%
CC(=O)Cn1cnc2c(sc3nc(C)cc(C)c32)c1=O	11µM*	14%	-1%	-3%
COc1ccc(CNC(=O)Cn2cccc2C(=O)c2ccccc2C)cc1	9%	-22%	2%	.
CCCC1(C)Nc2ccccc2-c2nc3ccccc3n21 (stereo not given)	8.9µM*	12%	1%	8%
Cc1ccc(C)c(NC(=O)C2CCCN(S(=O)(=O)c3cccc4nsnc34)C2)c1 (stereo not given)	26%	-6%	-2%	.
Cc1ccc(NC(=O)N2CCc3ccccc3C2)cc1	?	?	3%	-17%
CC(Cc1cccs1)NC(=O)c1cccs1 (stereo not given)	?	-16%	5%	8%
COC(=O)C[C@H]1c2ccccc2C2=C(C[C@@H](C)[C@H]3C(=O)NC(=O)[C@@H]23)N1C(=O)OC	.	.	.	-9%[14.2 µM]
O=C(c1ccc(F)cc1)N1CCC(c2ccccc2)C1 (stereo not given)	6.3µM*	-1%	10%	-10%
Cc1ccc2c(cnn2C(=O)CCCC(=O)NC(C)c2ccccc2)c1 (stereo not given)	2.5µM*	-11%	4%	.
SMILES	BRCA1 expr up	Anesthetic bind	ERG Ets-DNA blk	GoLoco inh red
COc1cc(C(=O)Nc2ccc3ccccc3c2)cc(OC)c1OC	46%	-21%	0%	.
O=S(=O)(c1ccccc1C(F)(F)F)N1CCN(c2nc(-c3cccs3)nc3ccccc23)CC1	7%	.	.	.
COc1cccc(CCNc2ncnc3c2nnn3C)c1	.	-9%	4%	.
CCc1noc(C)c1C(=O)NCCc1ccc(F)cc1	3%	.	-6%	.
CCCOc1cccc(C(=O)Nc2ccc3c(c2)OCCO3)c1	7.9µM*	-10%	-4%	.
O=c1[nH]c2ccccc2n1CCC1CCCCC1	64%	28µM*	9%	-48%

From PubChem
